Where “and” joins values, the source holds several entries; their conditions need not be identical. Identical values can stand only once. Out of some 16,000 compounds screened, about 2,600 (16%) were called active. Roughly 20% stayed inconclusive and do not appear here. Calls follow the shape of the dose curve; as a rule, active = well fitted curve in the direction sought with a large enough effect; inconclusive = small, poorly fitted or top-dose-only effect, or effect the other way; inactive = no such curve, though single readings can be large or run the other way. A selection follows. A structure can be active in one record and inactive in another.
Biological target: Cytochrome P450 2D6 (Homo sapiens) (UniProt P10635)
Sequence (P10635 whole entry, looked up): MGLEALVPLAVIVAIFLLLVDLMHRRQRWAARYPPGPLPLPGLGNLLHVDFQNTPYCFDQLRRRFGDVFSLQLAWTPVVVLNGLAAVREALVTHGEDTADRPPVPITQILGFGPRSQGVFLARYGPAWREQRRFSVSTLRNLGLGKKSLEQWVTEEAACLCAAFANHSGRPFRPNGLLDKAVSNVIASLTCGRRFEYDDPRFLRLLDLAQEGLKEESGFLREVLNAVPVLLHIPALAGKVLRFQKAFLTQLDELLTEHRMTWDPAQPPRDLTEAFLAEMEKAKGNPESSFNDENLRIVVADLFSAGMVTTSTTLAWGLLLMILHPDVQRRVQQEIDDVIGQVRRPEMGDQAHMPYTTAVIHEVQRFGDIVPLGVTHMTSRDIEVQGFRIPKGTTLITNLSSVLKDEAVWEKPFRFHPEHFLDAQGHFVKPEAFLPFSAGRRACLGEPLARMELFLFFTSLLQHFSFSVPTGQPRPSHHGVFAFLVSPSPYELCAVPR
Assay: Cytochrome panel assay with activity outcomes
Conditions: recombinant CYP, pro-luciferin dealkylation, luminescence, p450-cyp2d6; series mostly up to 57.1 µM; activity, negative = inhibition: at the top concentration
% is scaled to controls: 0 for no effect and ±100 for the full control effect.

Structure (SMILES)	activity, negative = inhibition	AC50
O=C(/C=C/c1ccccc1)N1CCN(Cc2nc3ccccc3c(=O)[nH]2)CC1	-21.2% (inactive)	
CC(C)(C)NS(=O)(=O)c1ccc(NC(=O)C(Sc2ccccc2)c2ccccc2)cc1 (stereo unspecified)		3.55 µM (active)
N#Cc1c(-c2ccc(Cl)cc2)nc2n(c1=O)CCCS2	-20.7% (inactive)	
CC(C)COc1ccc(C(=O)Nc2scc(-c3ccc(Cl)cc3Cl)c2C(N)=O)cc1	-3.75% (inactive)	
CCC(=O)NC(NCC1CCCO1)C(Cl)(Cl)Cl (stereo unspecified)	-1.46% (inactive)	
CCCC[C@@H]1C[C@H]1C(NC(=O)c1cccs1)c1ccccc1C(F)(F)F (stereo partly specified)	2.19% (inactive)	
C=CC(=O)NC(NC(=O)C=C)c1ccc(Br)cc1	11% (inactive)	
COc1cccc(-c2ccc3ncnc(NCc4cccnc4)c3c2)c1		10 µM (active)
C#CCCCO/N=C1/C[C@@H](O)[C@@H](O)[C@@H]2[C@@H]3C(=O)N(Cc4ccccc4)C(=O)[C@H]3CC[C@H]12	15.7% [at 11.4 µM] (inactive)	
CCCc1nnc(NC(=O)c2cccs2)s1	6.2% (inactive)	
COc1ccc(C2CC(=O)c3cnc(Nc4cc(C)cc(C)c4)nc3C2)cc1 (stereo unspecified)	-11.6% (inactive)	
O=C1C[C@@H](O)[C@@H](O)[C@H]2[C@@H]3C(=O)N(c4cccc(Oc5ccccc5)c4)C(=O)[C@@H]3CC[C@H]12	-10.1% [at 11.4 µM] (inactive) and -0.87% [at 11.4 µM] (inactive)	
CS(=O)(=O)Nc1ccc([N+](=O)[O-])cc1OC1CCCCC1		0.0501 µM (active)
Nc1nc(=O)c2[nH]cnc2n1O	-6.92% [at 11.4 µM] (inactive)	
CC(C)c1ccc(N(C(=O)C(F)(F)F)C(C(=O)NC2CCCCC2)c2ccncc2)cc1 (stereo unspecified)	22.5% (inactive)	
CN(C)c1ncc2nc(-c3ccc(Cl)cc3)c(=O)n(C)c2n1	-2.59% (inactive)	
CC1=C(\C=C/C(C)=C/C=C\C(C)=C\C(=O)O)C(C)(C)CCC1		inactive and 2 µM (active)
O=C1CCCC=C1[C@H](CCc1ccccc1)OC(=O)c1ccc(Br)cc1	-4.24% [at 11.4 µM] (inactive)	
COc1ccc(/C=C(\C#N)C(=O)NCC2CCCO2)cc1OC (stereo unspecified)	-7.32% (inactive)	
Cc1cc2nc([C@H](C)C(=O)c3ccc(Cl)cc3)c(=O)[nH]c2cc1C	-4.99% [at 11.4 µM] (inactive)	
COC(=O)N1CCC2(CCCN(Cc3ccc(C#N)cc3)C2)CC1		0.316 µM (active)
C=CCn1c(=O)c(C(=O)NCCN(CC)CC)c(O)c2ccccc21		4.47 µM (active)
Cc1ccc(-n2cc(C(=O)c3ccc4ccccc4c3O)cn2)cc1	-1.3% (inactive)	

Structure (SMILES)	activity, negative = inhibition	AC50
COc1cc(Br)cc2cc(C(=O)NCC3CCCO3)c(=O)oc12 (stereo unspecified)	-18.9% (inactive)	
O=C(Nc1cccc(-c2cnc3ccccc3n2)c1)c1ccc(Cl)cc1	-4.08% (inactive)	
Cn1c(=N)c(S(=O)(=O)c2ccc(F)cc2)cc2c(=O)n3ccccc3nc21		3.16 µM (active)
N=C(N)[C@H](N=Nc1ccccc1)C(N)=O	4.09% [at 11.4 µM] (inactive)	
CC1=CC(=O)CC(C)(C)[C@]1(O)/C=C\C(C)=C\C(=O)O	11.4% [at 11.4 µM] (inactive)	
CC(=O)OC[C@@H]1O[C@H](C/C=N\OCC[C@H]2C=C[C@H](OC(C)=O)[C@@H](COC(C)=O)O2)C=C[C@@H]1OC(C)=O	-6.46% [at 11.4 µM] (inactive)	
CCn1c2ccccc2c2cc(NC(=O)CSc3nnc(-c4ccc(OC)c(OC)c4)n3N)ccc21		14.1 µM (active)
Cn1cccc1C(=O)N1CCC2(CCN(C(=O)Nc3cccc(F)c3)CC2)CC1	-2.09% (inactive)	
O=C(Nc1nnc(COc2ccc(Cl)cc2)s1)c1ccc([N+](=O)[O-])cc1	11.5% (inactive)	
Cc1ccc(-n2nnnc2-c2cnc3ccc(Cl)cc3c2-c2ccccc2)cc1	-3.88% (inactive)	
COC(=O)CN(c1ccc(OC)cc1)S(=O)(=O)c1c(C)noc1C	-8.3% (inactive)	
CCNS(=O)(=O)c1ccc(NS(C)(=O)=O)cc1	-5.1% (inactive)	
CCCCC1(C)Nc2ccccc2-c2nc3ccccc3n21 (stereo unspecified)		20 µM (active)
CCC(=O)OCN1C(=O)C=CC1=O	6.64% [at 11.4 µM] (inactive)	
CC[C@](N)(C(=O)O)C(C)C	10.5% [at 11.4 µM] (inactive)	
COc1ccc(C(C(=O)NC2CCCC2)N(C(=O)c2snc(-c3ccc(F)cc3)c2N)c2ccccc2)cc1 (stereo unspecified)	14.7% (inactive)	
COCCNc1ncnc2ccc(-c3ccoc3)cc12	0.232% (inactive)	
c1ccc(CN2CC[C@@H](CNc3ncnc4ccccc34)C2)cc1		0.794 µM (active)
CC(=O)Nc1ccc(NC(=O)C2CCN(S(=O)(=O)c3cccc4nonc34)CC2)cc1	-5.83% (inactive)	
CC(=O)OC[C@@H]1O[C@H](CCO/N=C(\C)CCN2CCCc3nc(C)c(C)cc32)C=C[C@@H]1OC(C)=O	-15.6% [at 11.4 µM] (inactive)	
CCN(CC)C(=O)C1CCCN(c2ccc([N+](=O)[O-])cc2/C=N/NC(=O)c2ccc([N+](=O)[O-])cc2)C1 (stereo unspecified)	-13.6% (inactive)	
Cc1ccc(CS(=O)(=O)CCC(=O)NCCCN2CCCC2)cc1	-24.2% (inactive)	
O=C(NC12CC3CC(CC(C3)C1)C2)N1CCN(c2nc(-c3ccccc3)cs2)CC1	3.04% (inactive)	

Reference: PubChem BioAssay AID1851 (National Center for Advancing Translational Sciences (NCATS), 2009)
